Assay outcomes from PubChem BioAssay.
Peg3 promoter: reduces Peg3 promoter-driven luciferase expression in HeLa. HeLa PEG-Prom luciferase reporter, luminescence, overnight. inhibition, % at 20 µM. 360,000 tested, 1.7% active. AID 588405;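 active = inhibition of at least 50% at 20 µM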
TRPM1 prom inh: reduces MITF-dependent TRPM1 promoter luciferase signal. SK-MEL-5 TRPM1 promoter luciferase, 24 h. inhibition, % at 12.5 µM. 330,000 tested, 0.83% active;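 active = mean inhibition across replicates of 60% or more, whatever share of single replicates reaches that level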
CF NFkB inh: blocks PAF-induced NF-kB reporter in cystic fibrosis cells; KKLEB NF-kB-GFP reporter, GFP fluorescence overnight; inhibition, % at 5 µM; 360,000 tested, 0.86% active; AID 588850;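 active = at least 50% inhibition at 5 µM, scaled per plate between neutral and stimulator controls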;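 note: PAF is a Pseudomonas aeruginosa culture filtrate used as stimulus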
Shn3 inh set2: Schnurri-3 reporter inhibition in Clone20 osteoblasts | 360,000 tested, 0.52% active | inhibition, % at 12.5 µM | Clone20 osteoblast Shn3 3'UTR firefly luciferase, 24 h;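 active = mean inhibition of at least 75% with every replicate also reaching 75%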
HIF-2a inh: inhibitors of HIF-2a | 786-0 RCC cells HIF-2a reporter, luciferase luminescence, overnight | inhibition, % at 18.8 µM | 360,000 tested, 0.72% active;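 active = inhibition of the luminescence signal of 40% or more relative to plate controls, in a single-dose primary screen at 18.75 µM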
KKLEB tox: reduces viability of KKLEB cystic fibrosis airway cells. KKLEB CF airway cells viability, ATPlite luminescence, overnight; hits give low values; cells stimulated with P. aeruginosa culture filtrate. activity change (cytotoxicity), % at 5 µM. 360,000 tested, 0.36% active. AID 602141;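 active = corrected activity change at or below -50% at 5 µM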
Of the large screens only hits and unclear results are named; the others gave an inactive call. A selection: hits, their analogues and other compounds. The true share with any hit is near 2.8%.

CCN(C[C@H]1N[C@@](CC)(C(=O)OC)[C@H]2C(=O)N(C)C(=O)[C@@H]12)C(=O)COC	none
Cc1cc(C)n(-c2ccc3cccc(NS(C)(=O)=O)c3n2)n1	Peg3 promoter 58.6, TRPM1 prom inh 62.1, Shn3 inh set2 90.1
CC(C)CC[n+]1ccccc1/C=C/c1ccc(N(C)C)cc1	TRPM1 prom inh 73
NC(=O)c1c(NC(=O)c2ccc([N+](=O)[O-])o2)sc2c1CCCC2	Peg3 promoter 99, TRPM1 prom inh 62, CF NFkB inh 107, KKLEB tox -64
O=C(Cc1ccc([N+](=O)[O-])cc1)N/N=C/c1ccc([N+](=O)[O-])o1	none (no result: TRPM1 prom inh)
O=[N+]([O-])c1ccc(/C=N/Nc2ccnc3cc(Cl)ccc23)o1	Peg3 promoter 93, TRPM1 prom inh inconclusive
CCCCCC(=O)O[C@]1(C(C)=O)CC[C@H]2[C@@H]3CCC4=CC(=O)CC[C@]4(C)[C@H]3CC[C@@]21C	none
O=C(NCC1CCCCC1)C1(CC2CC(c3ccc(Cl)cc3)=NO2)CCNCC1 (stereo not given)	Peg3 promoter 97
COc1cc(NC(=O)c2cc3ccccc3cc2O)c(OC)cc1Cl	CF NFkB inh 50, KKLEB tox -55
COc1cccc(-c2coc3c(C)c4oc(=O)c(CCC(=O)O)c(C)c4cc23)c1	none
Cc1ccnc(NC(=O)c2sc3ccccc3c2Cl)c1	KKLEB tox -75
Cc1ccc(C)c(OCCn2cc(/C=C(\C#N)C(=O)NCc3ccco3)c3ccccc32)c1	CF NFkB inh 57, KKLEB tox -58
CC1(C)CC(=O)C2=C(C1)NC(=O)CC2	none (no result: TRPM1 prom inh)
S=C1Nc2ccccc2CS1	none (no result: TRPM1 prom inh)
Cn1c(CCC(N)=O)nnc1SCC(=O)Nc1ccccc1C(=O)NC1CC1	none
Cc1cc(-c2ccccc2)nc2cc(C(=O)N(Cc3ccccc3)Cc3ccccc3)nn12	Peg3 promoter 58
O=C(N[C@@H]1C/C=C\C[C@@H](CC(=O)N(CCO)Cc2ccccc2)C(=O)NC[C@H](c2ccccc2)OC1=O)OCC1c2ccccc2-c2ccccc21	Shn3 inh set2 88
CCC(=O)OCC(=O)N=c1sccn1Cc1ccccc1Cl	none
Cc1ccc(NCC(=O)c2ccccc2)cc1Cl	none
CCOC(=O)C1=C(CCl)NC(=O)NC1c1ccc2c(c1)OCO2 (stereo not given)	TRPM1 prom inh 69
NC(Cc1ccc(C(F)(F)F)cc1)c1csc(Nc2ccc(C(=O)NCCCO)cn2)n1 (stereo not given)	none (no result: TRPM1 prom inh)
